This passage reports Potency, activity change, negative = inhibition and outcome results from PubChem BioAssay (NCATS).

Records with an inconclusive call do not appear. Entries that show only a call come without a potency. Active and inactive are the calls of the source. Unless noted, the call rests on the fitted dose curve; in most records, active means well fitted curve in either direction with a large enough effect (not every such curve was filed as active); inconclusive means small, poorly fitted or top-dose-only effect, or another doubt; inactive means flat fitted curve, though single readings scatter.

The target of the first assay is Cytochrome P450 1A2 (Homo sapiens) (UniProt P05177). Put plainly: p450-cyp1a2 (AID 410; calls by dose curve; further: potency means the concentration at half of the fitted maximal effect). The note with it: recombinant CYP1A2, luciferin-ME demethylation, luminescence; series mostly up to 25.6 µM. The method, boiled down: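 20nM CYP1A2, 100uM Luciferin-ME (=Km), 100mM KPO4; cpd 10 min RT; +NADPH regen, 60 min RT; stop/detect 20 min; luminescence. Normalized to furafylline 57 uM = full inhibition.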
Sequence of Cytochrome P450 1A2 (Homo sapiens) (P05177 whole entry, looked up): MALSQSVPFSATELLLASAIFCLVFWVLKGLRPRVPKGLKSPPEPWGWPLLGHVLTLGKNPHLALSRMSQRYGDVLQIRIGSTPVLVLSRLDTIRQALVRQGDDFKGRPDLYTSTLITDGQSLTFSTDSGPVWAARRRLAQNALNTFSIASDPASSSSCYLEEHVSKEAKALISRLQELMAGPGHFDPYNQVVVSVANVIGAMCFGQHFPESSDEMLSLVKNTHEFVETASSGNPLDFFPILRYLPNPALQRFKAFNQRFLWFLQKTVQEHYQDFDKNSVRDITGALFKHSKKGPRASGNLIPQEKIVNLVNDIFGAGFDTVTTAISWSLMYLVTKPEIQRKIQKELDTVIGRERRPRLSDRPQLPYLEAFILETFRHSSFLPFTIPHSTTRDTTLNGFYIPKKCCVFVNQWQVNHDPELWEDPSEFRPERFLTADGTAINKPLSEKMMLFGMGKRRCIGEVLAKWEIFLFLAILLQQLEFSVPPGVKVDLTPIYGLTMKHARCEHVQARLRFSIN
As to `O=C1C=CC(=O)c2c1ccc1c2ccc2ccccc21`, the Potency was 0.794 µM (active).

In the case of `NCCC(=O)N[C@@H](Cc1cnc[nH]1)C(=O)O`, the Potency entry was “inactive”.

In the case of `CCC(=O)[C@@]1(C)[C@H](C)C[C@@H]2[C@@H]3CCC4=CC(=O)C=C[C@@]4(C)[C@H]3[C@H](O)C[C@]21C`, the Potency entry was “inactive”.

For the compound `COc1cc2ccc(=O)oc2c(O)c1O`, the Potency was 12.6 µM (active).

For the compound `C[C@@H]1O[C@H](O[C@@H]2[C@H](C)O[C@H](O[C@@H]3[C@H](C)O[C@H](O[C@H]4CC[C@]5(C)[C@@H](CC[C@@H]6[C@H]5C[C@@H](O)[C@]5(C)[C@@H](C7=CC(=O)OC7)CC[C@]65O)C4)C[C@@H]3O)C[C@@H]2O)C[C@H](O)[C@@H]1O`, the Potency result was “inactive”.

As to `Cc1onc(-c2c(F)cccc2Cl)c1C(=O)N[C@H]1C(=O)N2[C@H]1SC(C)(C)[C@H]2C(=O)O`, the Potency result is “inactive”.

Take `CCN(CC)[C@@H](C)CN1c2ccccc2Sc2ccccc21`: the Potency was 0.501 µM (active).

As for `O=c1cc(-c2cccc(O)c2)oc2cc(O)ccc12`, the Potency is 5.01 µM (active).

Turning to `CO[C@@H]1CC[C@@]2(C)[C@@H](CC[C@@]3(C)[C@H]2CC=C2[C@H]4CC(C)(C)[C@H](O)[C@@H](OC(C)=O)[C@]4(CO)[C@H](O)C[C@]23C)[C@@]1(C)CO` (tested in a mixture with another compound), the Potency result is “inactive”.

In the case of `CN1[C@H](CC(=O)c2ccccc2)CCC[C@H]1C[C@@H](O)c1ccccc1`, the Potency is 31.6 µM (active).

For the compound `CC[C@H](C(=O)[C@H](C)[C@H](O)[C@H](C)CCc1ccc(C)c(O)c1C(=O)O)[C@H]1O[C@](CC)([C@@H]2CC[C@@](O)(CC)[C@H](C)O2)C[C@H]1C`, the Potency result is “inactive”.

Take `CC=C(/C(=C/C)c1ccc(O)cc1)c1ccc(O)cc1`: the Potency was 15.8 µM (active).

In the case of `Cc1ccnc(N)c1`, the Potency result was “inactive”.

On to `CC1(C)S[C@@H]2[C@H](NC(=O)[C@@H](N)c3ccccc3)C(=O)N2[C@H]1C(=O)O[C@H]1OC(=O)c2ccccc21`, for which the Potency result was “inactive”.

System in a further assay: not listed separately
Kind of assay: NFAT Signaling Pathway (AID 444).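 Further: carbachol stimulus at about its EC50 of 1 µM final.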 The note with it: Jurkat NFAT-bla M1, carbachol, beta-lactamase ratio, 5 h; at 17.2 µM (top of the series) unless noted. The essentials: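 Jurkat cells carrying an NFAT-driven β-lactamase reporter and co-transfected muscarinic M1 receptor were treated with compound plus carbachol (1 uM final, an EC50 level) for 5 h at 37 °C. CCF4 loading followed for 1 h at RT; 460/530 nm ratio gave %activity.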
As for `CCO[C@H]1O[C@@H]([C@H](COCc2ccccc2)OCc2ccccc2)[C@@H](OCc2ccccc2)[C@H]1O`, the activity change, negative = inhibition was -29.7% (inactive).

As to `FC(F)(F)c1ccccc1-c1ccc2ncnc(NC3CCNCC3)c2c1`, the activity change, negative = inhibition was 2.61% [at 7.69 µM] (inactive).

In the case of `CC(C)(C)NC(=O)[C@@H]1C[C@H]2CCCC[C@@H]2CN1C[C@H](O)[C@H](Cc1ccccc1)NC(=O)[C@@H](CC(N)=O)NC(=O)c1ccc2ccccc2n1`, the activity change, negative = inhibition was -14.7% (inactive).

On to `C[C@@H](Cc1cccc(C(F)(F)F)c1)NCCOC(=O)c1ccccc1`, for which the activity change, negative = inhibition is -24.1% (inactive).

Take `C=C(C)[C@H]1CC[C@]2(C(=O)O)CC[C@]3(C)[C@@H](CC[C@H]4[C@@]5(C)CC[C@@H](O)C(C)(C)[C@@H]5CC[C@@]43C)[C@H]12`: the activity change, negative = inhibition was -3.55% (inactive).

With `Nc1ncnc2c1ncn2[C@@H]1O[C@H](COP(=O)(O)O)[C@@H](O)[C@@H]1O`, the activity change, negative = inhibition was -4.61% (inactive).

Turning to `CO[C@]1(NC(=O)[C@H](C(=O)O)c2ccc(O)cc2)C(=O)N2C(C(=O)O)=C(CSc3nnnn3C)CO[C@H]21`, the activity change, negative = inhibition is 6.17% (inactive).

For the compound `O=C1C=CC(=O)c2c1ccc1c2ccc2ccccc21`, the activity change, negative = inhibition was -25.7% (active).

With `Nc1ncn([C@H]2O[C@@H](CO)[C@@H](O)[C@@H]2O)c(=O)n1`, the activity change, negative = inhibition is -16.5% (inactive).

As for `CCC(C)(C)C(=O)O[C@@H]1C[C@H](C)C=C2C=C[C@H](C)[C@@H](CC[C@H]3C[C@@H](O)CC(=O)O3)[C@H]21`, the activity change, negative = inhibition was 7.6% (inactive).

Consider `Cc1onc(-c2c(F)cccc2Cl)c1C(=O)N[C@H]1C(=O)N2[C@H]1SC(C)(C)[C@H]2C(=O)O`, for which the activity change, negative = inhibition was -12.5% (inactive).

Take `COC(=O)[C@@H]1[C@@H]2C[C@H]3c4[nH]c5cc(OC)ccc5c4CCN3C[C@@H]2C[C@H](OC(=O)/C=C\c2cc(OC)c(OC)c(OC)c2)[C@H]1OC`: the activity change, negative = inhibition was 0.402% (inactive).

System in the next assay: not listed separately
Kind of assay: Stat Signaling Pathway (AID 446).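 Further: ME-180 cervical cancer cells given 40 pM IL-6 alongside compound; SIE-controlled beta-lactamase reporter measured as 460/530 nm FRET emission ratio.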 The note with it: ME-180 (cervical carcinoma) SIE beta-lactamase reporter, IL-6 stimulated, 5 h; series mostly up to 17.2 µM. The essentials:
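FRET read-out (405 nm excitation, 460/530 nm emission) of a beta-lactamase reporter under a STAT-inducible element in ME-180 cervical carcinoma cells. Cells with compound receive 40 pM IL-6 for 5 h. Values are normalised to AC90 stimulation and AC90 JAK-inhibitor controls.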
In the case of `CCO[C@H]1O[C@@H]([C@H](COCc2ccccc2)OCc2ccccc2)[C@@H](OCc2ccccc2)[C@H]1O`, the compound was called inactive.

Take `C1CCC(C(C[C@@H]2CCCCN2)C2CCCCC2)CC1`: the compound was classed as inactive.

As to `COc1cc(N[C@@H](C)CCCN)c2ncccc2c1`, the call was inactive.

For `CC(C)(C)NC(=O)[C@@H]1C[C@H]2CCCC[C@@H]2CN1C[C@H](O)[C@H](Cc1ccccc1)NC(=O)[C@@H](CC(N)=O)NC(=O)c1ccc2ccccc2n1`, the compound was classed as inactive.

As for `COC(=O)C1=C(C)NC(C)=C(C(=O)OCCN(C)Cc2ccccc2)[C@H]1c1cccc([N+](=O)[O-])c1`, the outcome was inactive.

For `C[C@@H](CN1c2ccccc2Sc2ccccc21)N(C)C`, the call was inactive.

Turning to `C[C@@H](Cc1cccc(C(F)(F)F)c1)NCCOC(=O)c1ccccc1`, the result was inactive.

Turning to `O=C(OC[C@@H](O)CO)c1ccccc1Nc1ccnc2cc(Cl)ccc12`, the compound was called inactive.

As for `COc1ccc2c(c1)N(C[C@@H](C)CN(C)C)c1ccccc1S2`, the compound was classed as inactive.

With `CCN(CC)CCOC(=O)[C@@H](c1ccccc1)C1CCCCC1`, the compound was classed as inactive.

`O[C@@](CCN1CCCCC1)(c1ccccc1)[C@@H]1C[C@H]2C=C[C@@H]1C2`: the compound was classed as inactive.

For the compound `CCC(=O)[C@@]1(C)[C@H](C)C[C@@H]2[C@@H]3CCC4=CC(=O)C=C[C@@]4(C)[C@H]3[C@H](O)C[C@]21C`, the result was inactive.

Take `CCC(C)(C)C(=O)O[C@@H]1C[C@H](C)C=C2C=C[C@H](C)[C@@H](CC[C@H]3C[C@@H](O)CC(=O)O3)[C@H]21`: the compound was called inactive.

Take `Cc1onc(-c2c(F)cccc2Cl)c1C(=O)N[C@H]1C(=O)N2[C@H]1SC(C)(C)[C@H]2C(=O)O`: the compound was called inactive.

In the case of `CCN(CC)[C@@H](C)CN1c2ccccc2Sc2ccccc21`, the result was inactive.

`COC(=O)[C@@H]1[C@@H]2C[C@H]3c4[nH]c5cc(OC)ccc5c4CCN3C[C@@H]2C[C@H](OC(=O)/C=C\c2cc(OC)c(OC)c(OC)c2)[C@H]1OC`: the result was inactive.

`CC=C(/C(=C/C)c1ccc(O)cc1)c1ccc(O)cc1`: the outcome was inactive.
